# Measured values from PMC7862700, “An all-to-all approach to the identification of sequence-specific readers for epigenetic DNA modifications on cytosine”.
# Tests used:
# Assay in all cases: DAPPL (digital affinity profiling via proximity ligation, sequencing); 10 mM Tris-HCl pH 7.5, 50 mM NaCl, 1 mM DTT, 4% glycerol, room temperature, 30 min; GST-TFs on glutathione beads, 16-mer random dsDNA library, 0.1% formaldehyde crosslink after washing; high values mean tight binding
# [1] = target: T1, FEV (Homo sapiens, UniProt Q99581 1-238); conditions: protein: recombinant; tags: N-terminal GST; dsDNA, one strand shown
# T1 sequence: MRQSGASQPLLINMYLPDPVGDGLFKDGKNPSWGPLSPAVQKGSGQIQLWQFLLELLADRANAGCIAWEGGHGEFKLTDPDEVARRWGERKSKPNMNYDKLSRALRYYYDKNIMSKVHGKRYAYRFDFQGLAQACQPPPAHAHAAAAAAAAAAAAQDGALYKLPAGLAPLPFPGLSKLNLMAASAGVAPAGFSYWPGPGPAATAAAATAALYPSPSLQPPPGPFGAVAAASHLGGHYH
# Method in brief: (§1)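 Human transcription factors were made in yeast as GST fusions, captured on glutathione beads and barcoded with DNA. With a tag-only sample included, the pool was incubated with 200 nmole of a random double-stranded 16-mer DNA library in Tris/NaCl/DTT/glycerol buffer at room temperature for 30 min, then crosslinked with 0.1% formaldehyde after washing, ligated by proximity, amplified and sequenced. For binding signal, each hexamer's read frequency for a factor is divided by its frequency for the tag-only sample.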
# [2] = target: ETV5 (Homo sapiens, UniProt P41161 1-510); conditions: protein: recombinant; tags: N-terminal GST; dsDNA, one strand shown
# Method in brief: as §1
# [3] = target: HSF1 (Homo sapiens, UniProt Q00613 1-529); conditions: protein: recombinant; tags: N-terminal GST; chain copies: 3; dsDNA, one strand shown
# Method in brief: as §1
# [4] = target: T2, SPIC (Homo sapiens, UniProt Q8N5J4 1-248); conditions: protein: recombinant; tags: N-terminal GST; dsDNA, one strand shown
# T2 sequence: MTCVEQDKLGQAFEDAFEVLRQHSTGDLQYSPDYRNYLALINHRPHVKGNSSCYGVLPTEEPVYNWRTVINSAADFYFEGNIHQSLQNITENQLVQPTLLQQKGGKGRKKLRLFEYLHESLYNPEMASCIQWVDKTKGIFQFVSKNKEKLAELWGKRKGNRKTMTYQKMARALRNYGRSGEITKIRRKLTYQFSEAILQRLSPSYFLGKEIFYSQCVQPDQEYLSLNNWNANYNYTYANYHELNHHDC
# Method in brief: as §1
# [5] = target: ELF4 (Homo sapiens, UniProt Q99607 1-663); conditions: protein: recombinant; tags: N-terminal GST; dsDNA, one strand shown
# Method in brief: as §1
# [6] = target: T3, ELK4 (Homo sapiens, UniProt P28324-2 1-405); conditions: protein: recombinant; tags: N-terminal GST; dsDNA, one strand shown
# T3 sequence: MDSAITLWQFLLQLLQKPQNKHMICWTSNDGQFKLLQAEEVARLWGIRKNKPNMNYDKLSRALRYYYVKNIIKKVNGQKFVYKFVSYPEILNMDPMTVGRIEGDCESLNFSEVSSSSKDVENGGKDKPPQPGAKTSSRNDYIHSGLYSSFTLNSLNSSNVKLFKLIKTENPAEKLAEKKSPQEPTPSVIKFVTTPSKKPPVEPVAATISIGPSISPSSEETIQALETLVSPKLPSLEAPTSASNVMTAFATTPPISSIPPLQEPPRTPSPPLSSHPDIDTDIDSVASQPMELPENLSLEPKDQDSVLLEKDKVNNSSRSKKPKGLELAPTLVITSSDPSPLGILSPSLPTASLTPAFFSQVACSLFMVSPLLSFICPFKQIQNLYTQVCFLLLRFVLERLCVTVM
# Method in brief: as §1
# [7] = target: T4, ETV2 (Homo sapiens, UniProt O00321 1-342); conditions: protein: recombinant; tags: N-terminal GST; dsDNA, one strand shown
# T4 sequence: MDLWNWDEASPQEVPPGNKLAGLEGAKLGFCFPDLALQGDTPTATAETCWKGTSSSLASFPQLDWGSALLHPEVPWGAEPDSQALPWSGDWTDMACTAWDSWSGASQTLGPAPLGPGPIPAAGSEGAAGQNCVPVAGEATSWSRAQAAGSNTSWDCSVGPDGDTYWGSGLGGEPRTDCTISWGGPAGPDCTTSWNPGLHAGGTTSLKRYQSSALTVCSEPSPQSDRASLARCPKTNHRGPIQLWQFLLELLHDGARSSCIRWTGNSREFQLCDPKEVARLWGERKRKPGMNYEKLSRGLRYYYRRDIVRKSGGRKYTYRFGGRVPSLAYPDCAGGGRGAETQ
# Method in brief: as §1
# [8] = target: T5, ELF3 (Homo sapiens, UniProt P78545 1-371); conditions: protein: recombinant; tags: N-terminal GST; dsDNA, one strand shown
# T5 sequence: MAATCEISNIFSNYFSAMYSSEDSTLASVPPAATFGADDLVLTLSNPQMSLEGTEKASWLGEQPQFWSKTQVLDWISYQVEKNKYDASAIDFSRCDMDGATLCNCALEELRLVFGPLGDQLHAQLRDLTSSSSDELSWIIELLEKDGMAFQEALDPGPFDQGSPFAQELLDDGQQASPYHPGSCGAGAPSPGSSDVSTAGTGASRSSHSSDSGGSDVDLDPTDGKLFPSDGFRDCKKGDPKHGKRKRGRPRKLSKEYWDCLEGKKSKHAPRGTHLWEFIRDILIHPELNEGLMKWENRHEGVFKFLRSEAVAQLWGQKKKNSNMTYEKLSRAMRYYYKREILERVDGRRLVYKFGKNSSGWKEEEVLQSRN
# Method in brief: as §1
# [9] = target: CRX (Homo sapiens, UniProt O43186 1-299); conditions: protein: recombinant; tags: N-terminal GST; dsDNA, one strand shown
# Method in brief: as §1
# [10] = target: ETV1 (Homo sapiens, UniProt P50549 1-477); conditions: protein: recombinant; tags: N-terminal GST; dsDNA, one strand shown
# Method in brief: as §1
# [11] = target: T6, ERF (Homo sapiens, UniProt P50548 1-548); conditions: protein: recombinant; tags: N-terminal GST; dsDNA, one strand shown
# T6 sequence: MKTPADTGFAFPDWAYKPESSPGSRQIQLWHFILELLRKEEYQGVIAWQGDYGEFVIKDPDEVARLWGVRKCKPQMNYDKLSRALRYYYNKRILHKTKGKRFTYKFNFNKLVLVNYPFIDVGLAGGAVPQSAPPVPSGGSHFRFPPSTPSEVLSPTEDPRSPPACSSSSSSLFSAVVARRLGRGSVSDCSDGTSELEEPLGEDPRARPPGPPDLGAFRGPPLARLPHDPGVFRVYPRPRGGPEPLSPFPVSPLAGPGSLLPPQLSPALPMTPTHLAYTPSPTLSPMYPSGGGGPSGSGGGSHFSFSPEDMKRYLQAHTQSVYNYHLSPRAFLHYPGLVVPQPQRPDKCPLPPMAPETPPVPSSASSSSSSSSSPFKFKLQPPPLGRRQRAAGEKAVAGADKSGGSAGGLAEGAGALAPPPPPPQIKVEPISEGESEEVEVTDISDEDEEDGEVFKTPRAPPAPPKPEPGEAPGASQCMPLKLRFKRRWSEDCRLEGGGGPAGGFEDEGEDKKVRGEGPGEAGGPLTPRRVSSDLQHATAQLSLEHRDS
# Method in brief: as §1
# [12] = target: T7, ETV3L (Homo sapiens, UniProt Q6ZN32 1-361); conditions: protein: recombinant; tags: N-terminal GST; dsDNA, one strand shown
# T7 sequence: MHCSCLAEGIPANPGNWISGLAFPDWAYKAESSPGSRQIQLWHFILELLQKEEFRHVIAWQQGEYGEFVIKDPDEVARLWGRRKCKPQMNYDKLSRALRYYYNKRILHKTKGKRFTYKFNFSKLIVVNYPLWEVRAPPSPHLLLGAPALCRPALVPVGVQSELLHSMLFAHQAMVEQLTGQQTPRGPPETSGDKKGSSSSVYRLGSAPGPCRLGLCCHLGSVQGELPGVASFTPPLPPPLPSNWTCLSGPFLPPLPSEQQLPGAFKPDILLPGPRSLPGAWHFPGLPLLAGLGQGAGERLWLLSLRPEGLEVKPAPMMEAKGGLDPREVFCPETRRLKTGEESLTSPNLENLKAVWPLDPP
# Method in brief: as §1
# [13] = target: T8, ETS2 (Homo sapiens, UniProt P15036 1-469); conditions: protein: recombinant; tags: N-terminal GST; dsDNA, one strand shown
# T8 sequence: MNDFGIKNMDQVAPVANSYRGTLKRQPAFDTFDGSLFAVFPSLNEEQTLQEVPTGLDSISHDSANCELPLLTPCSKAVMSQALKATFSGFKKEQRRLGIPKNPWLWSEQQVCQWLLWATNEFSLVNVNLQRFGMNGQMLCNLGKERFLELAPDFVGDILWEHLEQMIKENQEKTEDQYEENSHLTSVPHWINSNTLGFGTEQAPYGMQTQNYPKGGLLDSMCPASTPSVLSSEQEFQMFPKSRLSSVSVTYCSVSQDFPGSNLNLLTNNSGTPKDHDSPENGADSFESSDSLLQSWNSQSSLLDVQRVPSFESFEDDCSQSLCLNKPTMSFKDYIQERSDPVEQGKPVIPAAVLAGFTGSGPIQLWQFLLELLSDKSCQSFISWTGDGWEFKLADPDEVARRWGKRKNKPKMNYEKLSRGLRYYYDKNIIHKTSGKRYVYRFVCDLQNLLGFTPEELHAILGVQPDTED
# Method in brief: as §1
# [14] = target: T9, SPDEF (Homo sapiens, UniProt O95238 1-335); conditions: protein: recombinant; tags: N-terminal GST; dsDNA, one strand shown
# T9 sequence: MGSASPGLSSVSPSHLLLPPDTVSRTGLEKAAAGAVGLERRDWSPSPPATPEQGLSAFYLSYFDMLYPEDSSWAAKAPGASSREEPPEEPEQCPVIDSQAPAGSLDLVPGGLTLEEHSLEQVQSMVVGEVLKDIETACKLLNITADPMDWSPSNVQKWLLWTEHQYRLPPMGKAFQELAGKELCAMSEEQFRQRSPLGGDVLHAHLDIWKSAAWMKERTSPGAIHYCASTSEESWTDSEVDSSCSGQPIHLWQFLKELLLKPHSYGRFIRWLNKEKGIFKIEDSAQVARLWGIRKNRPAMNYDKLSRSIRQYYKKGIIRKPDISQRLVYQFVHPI
# Method in brief: as §1
# [15] = target: T10, ETV7 (Homo sapiens, UniProt Q9Y603 1-341); conditions: protein: recombinant; tags: N-terminal GST; dsDNA, one strand shown
# T10 sequence: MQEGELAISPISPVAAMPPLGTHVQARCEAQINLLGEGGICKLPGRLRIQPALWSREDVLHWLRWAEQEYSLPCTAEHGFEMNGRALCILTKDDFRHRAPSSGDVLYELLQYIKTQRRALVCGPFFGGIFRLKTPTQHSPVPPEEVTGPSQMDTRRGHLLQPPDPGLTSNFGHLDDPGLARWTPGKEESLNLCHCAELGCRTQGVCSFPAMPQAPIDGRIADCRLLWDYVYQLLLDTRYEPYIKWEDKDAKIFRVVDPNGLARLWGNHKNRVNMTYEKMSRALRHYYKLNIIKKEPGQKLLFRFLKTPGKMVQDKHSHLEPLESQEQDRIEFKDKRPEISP
# Method in brief: as §1
# [16] = target: T11, ELF5 (Homo sapiens, UniProt Q9UKW6-2 1-255); conditions: protein: recombinant; tags: N-terminal GST; dsDNA, one strand shown
# T11 sequence: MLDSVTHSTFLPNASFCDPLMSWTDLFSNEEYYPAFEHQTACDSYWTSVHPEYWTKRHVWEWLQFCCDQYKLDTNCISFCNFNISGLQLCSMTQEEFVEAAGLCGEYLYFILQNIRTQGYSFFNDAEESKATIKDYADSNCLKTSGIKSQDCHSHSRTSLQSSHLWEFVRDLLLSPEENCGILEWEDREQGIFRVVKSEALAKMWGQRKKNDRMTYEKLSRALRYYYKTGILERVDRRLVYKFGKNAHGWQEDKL
# Method in brief: as §1
# [17] = target: T12, ETV3 (Homo sapiens, UniProt P41162-2 1-143); conditions: protein: recombinant; tags: N-terminal GST; dsDNA, one strand shown
# T12 sequence: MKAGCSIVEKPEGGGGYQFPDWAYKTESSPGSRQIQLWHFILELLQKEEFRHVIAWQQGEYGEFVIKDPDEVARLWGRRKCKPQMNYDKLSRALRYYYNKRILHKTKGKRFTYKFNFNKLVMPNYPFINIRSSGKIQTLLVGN
# Method in brief: as §1
# [18] = target: ETV6 (Homo sapiens, UniProt P41212 1-452); conditions: protein: recombinant; tags: N-terminal GST; dsDNA, one strand shown
# Method in brief: as §1
# CRX, sequence (O43186 whole entry): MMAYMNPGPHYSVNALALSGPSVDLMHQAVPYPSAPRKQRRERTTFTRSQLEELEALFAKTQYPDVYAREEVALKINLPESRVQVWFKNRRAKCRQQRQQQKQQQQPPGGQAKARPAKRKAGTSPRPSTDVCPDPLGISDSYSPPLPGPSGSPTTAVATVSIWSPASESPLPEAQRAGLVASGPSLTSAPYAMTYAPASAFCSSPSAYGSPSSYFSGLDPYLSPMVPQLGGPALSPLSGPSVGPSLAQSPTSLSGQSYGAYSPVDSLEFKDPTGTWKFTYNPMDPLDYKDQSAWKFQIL
# ETV6, sequence (P41212 whole entry): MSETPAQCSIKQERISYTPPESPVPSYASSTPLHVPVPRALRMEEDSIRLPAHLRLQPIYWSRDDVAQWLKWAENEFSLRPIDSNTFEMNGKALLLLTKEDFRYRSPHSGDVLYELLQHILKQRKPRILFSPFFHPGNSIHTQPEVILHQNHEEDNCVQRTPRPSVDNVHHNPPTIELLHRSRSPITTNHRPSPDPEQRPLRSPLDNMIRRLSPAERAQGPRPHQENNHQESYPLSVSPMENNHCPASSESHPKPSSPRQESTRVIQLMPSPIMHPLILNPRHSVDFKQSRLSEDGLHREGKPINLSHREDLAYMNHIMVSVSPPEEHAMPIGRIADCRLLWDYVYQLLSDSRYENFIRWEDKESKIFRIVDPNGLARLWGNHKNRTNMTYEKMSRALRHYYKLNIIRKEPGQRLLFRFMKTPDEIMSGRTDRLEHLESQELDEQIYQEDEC
# HSF1, sequence (Q00613 whole entry): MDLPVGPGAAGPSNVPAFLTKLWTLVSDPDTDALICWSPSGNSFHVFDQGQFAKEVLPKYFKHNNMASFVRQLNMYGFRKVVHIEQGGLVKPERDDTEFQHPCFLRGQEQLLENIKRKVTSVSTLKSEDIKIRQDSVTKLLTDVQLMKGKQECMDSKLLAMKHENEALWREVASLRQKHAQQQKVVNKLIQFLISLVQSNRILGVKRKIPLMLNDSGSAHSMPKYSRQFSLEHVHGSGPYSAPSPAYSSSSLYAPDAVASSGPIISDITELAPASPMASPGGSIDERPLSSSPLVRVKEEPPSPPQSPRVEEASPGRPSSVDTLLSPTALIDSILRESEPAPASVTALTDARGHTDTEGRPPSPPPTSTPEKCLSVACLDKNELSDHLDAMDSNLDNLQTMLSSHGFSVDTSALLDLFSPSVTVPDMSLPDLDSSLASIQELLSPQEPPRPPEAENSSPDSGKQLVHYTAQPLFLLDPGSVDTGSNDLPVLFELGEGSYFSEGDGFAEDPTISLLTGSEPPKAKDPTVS
# ETV5, sequence (P41161 whole entry): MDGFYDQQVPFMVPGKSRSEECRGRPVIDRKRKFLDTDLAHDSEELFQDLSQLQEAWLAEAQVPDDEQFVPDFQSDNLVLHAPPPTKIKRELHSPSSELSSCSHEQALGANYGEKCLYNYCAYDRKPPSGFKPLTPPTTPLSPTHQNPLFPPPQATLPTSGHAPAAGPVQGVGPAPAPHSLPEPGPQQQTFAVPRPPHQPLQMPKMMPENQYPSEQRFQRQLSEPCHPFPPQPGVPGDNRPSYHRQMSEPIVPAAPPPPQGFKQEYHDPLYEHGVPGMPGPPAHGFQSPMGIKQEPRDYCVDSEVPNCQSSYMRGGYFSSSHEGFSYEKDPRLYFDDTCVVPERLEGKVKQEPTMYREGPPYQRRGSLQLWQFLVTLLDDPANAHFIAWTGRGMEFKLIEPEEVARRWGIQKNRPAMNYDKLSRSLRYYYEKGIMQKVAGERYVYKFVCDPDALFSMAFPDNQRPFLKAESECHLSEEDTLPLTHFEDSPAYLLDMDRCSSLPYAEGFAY
# ETV1, sequence (P50549 whole entry): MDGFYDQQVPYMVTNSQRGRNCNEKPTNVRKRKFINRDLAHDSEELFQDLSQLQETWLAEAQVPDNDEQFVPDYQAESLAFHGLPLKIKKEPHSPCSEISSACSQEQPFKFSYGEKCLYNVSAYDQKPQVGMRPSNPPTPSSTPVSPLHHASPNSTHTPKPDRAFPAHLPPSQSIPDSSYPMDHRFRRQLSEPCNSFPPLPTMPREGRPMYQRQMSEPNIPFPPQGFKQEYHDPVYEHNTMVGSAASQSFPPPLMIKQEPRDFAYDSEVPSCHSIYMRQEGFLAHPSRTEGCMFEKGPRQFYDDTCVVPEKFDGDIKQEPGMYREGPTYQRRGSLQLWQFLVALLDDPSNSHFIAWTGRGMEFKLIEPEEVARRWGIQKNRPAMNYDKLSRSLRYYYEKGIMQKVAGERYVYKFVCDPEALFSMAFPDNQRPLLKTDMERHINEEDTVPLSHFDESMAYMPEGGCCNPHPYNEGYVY
# ELF4, sequence (Q99607 whole entry): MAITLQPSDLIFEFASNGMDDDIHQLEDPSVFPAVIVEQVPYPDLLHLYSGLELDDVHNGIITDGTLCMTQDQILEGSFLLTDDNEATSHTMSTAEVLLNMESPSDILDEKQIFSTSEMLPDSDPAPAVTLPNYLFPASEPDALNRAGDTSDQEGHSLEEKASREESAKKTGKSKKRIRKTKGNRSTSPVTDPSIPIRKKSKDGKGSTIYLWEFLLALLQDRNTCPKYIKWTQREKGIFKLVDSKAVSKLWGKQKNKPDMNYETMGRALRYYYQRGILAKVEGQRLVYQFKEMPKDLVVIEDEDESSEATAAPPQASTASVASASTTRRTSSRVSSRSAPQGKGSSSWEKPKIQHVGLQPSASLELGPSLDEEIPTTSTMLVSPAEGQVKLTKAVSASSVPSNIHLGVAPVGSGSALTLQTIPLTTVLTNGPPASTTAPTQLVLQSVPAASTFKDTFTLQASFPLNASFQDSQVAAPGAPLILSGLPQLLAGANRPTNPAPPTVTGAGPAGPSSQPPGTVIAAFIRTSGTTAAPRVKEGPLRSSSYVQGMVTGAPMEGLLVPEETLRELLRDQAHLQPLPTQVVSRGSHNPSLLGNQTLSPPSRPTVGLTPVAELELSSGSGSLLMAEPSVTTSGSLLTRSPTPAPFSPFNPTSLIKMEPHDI
sequence,measurement,setting,value
TTTATA,binding signal,[1],"1.28 fold enrichment (6-mer frequency, TF over GST control)"
same,binding signal,[2],"1.24 fold enrichment (6-mer frequency, TF over GST control)"
same,binding signal,[3],"1.54 fold enrichment (6-mer frequency, TF over GST control)"
same,binding signal,[4],"1.37 fold enrichment (6-mer frequency, TF over GST control)"
same,binding signal,[5],"1.36 fold enrichment (6-mer frequency, TF over GST control)"
same,binding signal,[6],"1.37 fold enrichment (6-mer frequency, TF over GST control)"
same,binding signal,[7],"1.26 fold enrichment (6-mer frequency, TF over GST control)"
same,binding signal,[8],"1.36 fold enrichment (6-mer frequency, TF over GST control)"
same,binding signal,[9],"2.05 fold enrichment (6-mer frequency, TF over GST control)"
same,binding signal,[10],"1.31 fold enrichment (6-mer frequency, TF over GST control)"
same,binding signal,[11],"1.4 fold enrichment (6-mer frequency, TF over GST control)"
same,binding signal,[12],"1.42 fold enrichment (6-mer frequency, TF over GST control)"
same,binding signal,[13],"1.4 fold enrichment (6-mer frequency, TF over GST control)"
same,binding signal,[14],"1.3 fold enrichment (6-mer frequency, TF over GST control)"
same,binding signal,[15],"1.43 fold enrichment (6-mer frequency, TF over GST control)"
same,binding signal,[16],"1.27 fold enrichment (6-mer frequency, TF over GST control)"
same,binding signal,[17],"1.32 fold enrichment (6-mer frequency, TF over GST control)"
same,binding signal,[18],"1.38 fold enrichment (6-mer frequency, TF over GST control)"
